# Shown are actives, neighbours in structure and some others; about 3.5% of the full set was active somewhere.
# BoNT A protease: BoNT A light chain protease inhibition; multiplex microsphere protease substrate cleavage, flow cytometry; inhibition, % at 10 µM; actives 0.17% (n = 360,000); AID 588499; also: plate controls were buffer without enzyme for full effect and enzyme alone for no effect
# BJeLR lethal: BJeLR cell viability loss | BJeLR (HRASV12) viability, CellTiter-Glo ATP luminescence, 48 h | inhibition, % (test concentration not listed) | actives 0.17% (n = 300,000) | AID 1554; in the data active = inhibition above about 50%; inconclusive = no clear call, values can overlap the other calls
# BoNT F protease: blocks Botulinum neurotoxin F light chain protease | Multiplex microsphere protease cleavage assay, flow cytometry | inhibition, % at 10 µM | actives 0.22% (n = 360,000) | AID 588497; in the data active = inhibition above about 35%, passing the limit was not always enough; inconclusive = no clear call, values can overlap the other calls; also: plate controls were buffer without enzyme for full effect and enzyme alone for no effect
# Bead autofluor: counter-screen for toxin protease inhibitors: compound fluorescence; AID 624483; actives 3.1% (n = 360,000); fluorescence intensity (no concentration beside the values); compound autofluorescence counterscreen, microsphere flow cytometry; hits give high values; in the data active = fluorescence intensity above about 16000; inconclusive = no clear call, values can overlap the other calls
# Anthrax LF inh2: inhibitors of Bacillus anthracis lethal factor protease | multiplex microsphere protease cleavage assay, LF | P15917 | AID 588501 | inhibition, % at 10 µM | actives 0.12% (n = 360,000); also: plate controls were buffer without enzyme for full effect and enzyme alone for no effect
# Active calls of the source: *; u = inconclusive; x = no result shown; ! = not active in a repeat. Rule as the data show it, unless noted: active = inhibition above about 30%; inconclusive = no clear call, values can overlap the other calls; inactive = below that.
SMILES,BoNT A protease,BJeLR lethal,BoNT F protease,Bead autofluor,Anthrax LF inh2
COc1ccc(-c2csc(NC(=O)c3ccoc3C)n2)cc1,0,1,1,3209,-2
Cc1ccc(CNCCC2=CCCCC2)cc1,u,-4,-12,16821*,-6
CCN(C(=O)c1ccc(Cl)c([N+](=O)[O-])c1)c1ccccc1,0,4,-14,3687,-9
COc1ccc(CCNS(=O)(=O)c2cccc(C)c2)cc1OC,-2,6,-4,20544*,-2
CCCc1ccc2oc(C(=O)N3CCC(O)CC3)c(C)c2c1,-1,2,-4,4351,1
CN(C(=O)Nc1cnc2ccccc2c1)c1ccccc1,-2,-15,-5,5162,0
Cn1c(=O)c2cc(NC(=O)CCc3ccc4c(c3)OCO4)ccc2n1Cc1ccc(F)cc1,0,x,-5,3614,-4
CCc1nc2ccc(C(=O)NCCCn3ccnc3)cn2c1N(C)C(=O)COc1ccccc1,0,x,-1,3938,-9
COc1ccc(-c2cc(CCCC(=O)NCCc3ccc(OC)cc3OC)no2)cc1,-2,-7,-2,24435*,-2
COc1cccc(NC(=O)C2CCN(S(=O)(=O)c3ccc4c(c3)OCCO4)CC2)c1,0,0,-3,22969*,-8
CCCCC(CC)C1OCC(CN2CCCC2)O1 (stereo unspecified),u,5,11,19353*,-3
CC(=O)NCCn1c(SCc2cc(F)ccc2F)nc2ccccc2c1=O,u,-3,-1,21737*,-6
CC(C)CNC(=O)CSc1nc2nn(-c3ccccc3)c(=O)c-2c2n1CCCCC2,-1,17,-1,4942,-2
CCc1ccc2[nH]c(=O)c(CN(Cc3ccc4c(c3)OCO4)C(=O)c3ccco3)cc2c1,x,-4,x,x,x
COc1ccc(-n2nnnc2S(=O)(=O)Cc2ccc(C(=O)O)cc2)cc1,6,10,3,17765*,-11
Cc1cc(C)nc(SCC(=O)Nc2ccc(S(=O)(=O)N3CCCCC3)cc2)n1,1,-10,1,16364*,-1
CC1CCN(S(=O)(=O)c2ccc3c(c2)C(=NO)c2cc(S(=O)(=O)N4CCC(C)CC4)ccc2-3)CC1,-1,x,-2,3087,-4
CCC(C)NC(=O)c1ccccc1C(=O)NC(C)CC (stereo unspecified),-4,-11,-6,24599*,-3
Cn1c(=O)c2cc(NC(=O)NCCc3ccccc3)ccc2n1Cc1ccc(F)cc1,0,x,1,3382,-3
COc1ccc(C(=O)NCc2cccnc2)cc1OC,1,-4,-2,22834*,0
CCCC(=O)Nc1cc(-c2nn(C)c(=O)c3ccccc23)ccc1N1CCCCC1,-2,1,-1,16901*,-3
Clc1ccc(Cc2ccccc2)nn1,-2,-6,-4,21162*,-2
OCc1cc(Br)ccc1OCc1nc2ccccc2s1,-3,1,-22,3665,-9
O=C(CC(=O)NN=Cc1ccc2c(c1)CCC2)NN=Cc1ccc2c(c1)CCC2,0,x,-3,3811,-3
COc1ccc(C(=O)CSc2nnc(-c3cccnc3)n2Cc2ccco2)cc1,0,1,4,10586,-6
SMILES,BoNT A protease,BJeLR lethal,BoNT F protease,Bead autofluor,Anthrax LF inh2
CCN(CC)CCCn1c2c(c(SCC(=O)Nc3ccc(OC(F)(F)F)cc3)nc1=O)CCC2,-8,2,-10,8966,6
O=C(CN1C(=O)NC2(CCCCCC2)C1=O)Nc1ccc2c(c1)CCC2,0,2,2,4075,-5
C/C(=C1\SC(N2CCOCC2)=NC1=O)c1ccccc1,-1,1,-2,9566,-10
COc1ccc(NC(=O)CCC(=O)Nc2nnc(C(F)(F)F)s2)c(OC)c1,1,-6,-2,18599*,-10
COc1cccc(CNC(=O)[C@@H]2CCCN2C(=O)[C@H]2CCCCN2S(=O)(=O)c2ccc(OC)c(C)c2)c1,1,x,5,5332,7
CCCCOC(=O)c1ccc(NC(=O)c2ccoc2C)cc1,0,5,1,20473*,-4
COC(=O)C(C(=O)OC)C(c1ccccc1)C(C(=O)c1ccccc1)[N+](=O)[O-] (stereo unspecified),1,-6,7,5673,-9
O=S(=O)(NC1CCCC1)c1ccccc1Cl,u,-2,3,20825*,0
Cc1ccc(C(=O)NCC(=O)OCc2nc3ccsc3c(=O)[nH]2)cc1C,-1,x,2,2847,-6
Cc1cc(C)cc(NC(=O)c2ccc(CNc3c(N4CCCC4)c(=O)c3=O)cc2)c1,0,10,-2,4448,3
O=C(Nc1ccc(F)cc1F)c1cc(-c2ccco2)on1,u,0,0,23169*,-1
Cc1cc(-c2nnc(SCC(=O)Nc3nc(-c4ccccc4)cs3)o2)no1,-2,10,-11,3655,-4
O=C(c1cc2ncc(Br)cn2n1)N1CCN(C(=O)c2ccco2)CC1,0,-2,-6,2490,-1
CCOc1ccc(-c2cc(CCCC(=O)NCCc3ccc(OC)c(OC)c3OC)no2)cc1,0,1,-1,22608*,-2
CCCc1nc2cc(CC(=O)OC)ccc2o1,-3,0,-2,24068*,0
Cc1nc2ccccn2c(=O)c1NC(=O)c1ccc2c(c1)OCO2,0,x,-1,2952,6
Cc1nn(Cc2ccc(Cl)c(Cl)c2)c(C)c1NC(=O)c1cc(-c2ccco2)on1,-2,-3,-4,21457*,-1
O=C1NC[C@H](CCCCN2C[C@H](Cc3ccc(O)cc3)N(CCc3ccc(O)cc3)C(=O)C2=O)N(CCc2ccccc2)C1=O,-1,x,-1,5885,2
CCN(C(=O)c1cc2c(=O)[nH]c3ccc(C)cc3c2s1)c1ccccc1F,x,0,x,x,x
CC(C)n1cc(C(=O)NC2CC(C)(C)Cc3c2cnn3-c2ccccc2)cn1 (stereo unspecified),0,3,7,5195,2
Cc1ccc(CNC(=O)c2ccccc2N)cc1,1,5,1,19203*,0
COC(=O)Nc1ccc(NC(C)=O)cc1,-1,-7,-1,23186*,-1
CCOC(=O)[C@]12CCC=C1N(Cc1ccccc1)C(=O)[C@H](CC(=O)NCc1cccs1)C2,0,x,5,5963,3

# Source: PubChem
